Compound activity as filed in PubChem BioAssay.
Compounds with a hit are over-represented: about 5.5% of the library has one in this group of screens.
CtBP-E1A blk = qHTS Assay for Inhibitors of the CtBP/E1A Interaction | CtBP / adenovirus E1A interaction (AlphaScreen) | AlphaScreen GST-E1A/His-CtBP binding, 1536-well; active compounds read low | activity change, % (concentration not given with the values) | 0.49% of 340,000 active | AID 651724, 2012; in the data active = activity change below about -65%; inconclusive = mostly about -30% to -63%; also: % is scaled to controls: 0 for no effect and ±100 for the full control effect
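Protein mix (5X: 125 nM each GST-E1A, His-CtBP) was incubated with pinned compound 2 h at 37 deg C in dark, in 50 mM Tris pH 8.0 buffer with 300 mM NaCl. Glutathione donor and nickel acceptor beads followed; AlphaScreen signal read after 1 h.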
RORgamma inh = qHTS for inhibitors of ROR gamma transcriptional activity; Nuclear receptor ROR-gamma (Mus musculus), P51450; Drosophila S2 Gal4-RORgamma UAS-luciferase reporter, 20 h; Potency, µM (top dose mostly 53.6 µM), for inactives: at the top dose activity change, negative = inhibition, most hits filed as inhibitors; 5.4% of 310,000 active; AID 2551, 2010; also: potency is read from the fitted curve at half-maximal effect; % is scaled to controls: 0 for no effect and ±100 for the full control effect; nearly all actives have a fitted effect of over 60% in size
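Read-out: Photinus luciferase luminescence; inhibitors lower reporter signal. Insect Schneider cells with Gal4-ROR gamma fusion under metallothionein promoter, UAS reporter; 700 uM final copper sulfate induction, 20 hr, ambient temperature.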
Gal4-VP16 FLuc = VP16 counterscreen qHTS for inhibitors of ROR gamma transcriptional activity; Potency, µM (series often up to 53.6 µM), for the others: at the highest dose activity, negative = inhibition, hits mostly inhibitors; Drosophila S2 Gal4-VP16 UAS-luciferase, luminescence, 20 h; AID 2546, 2010; 3.5% of 310,000 active;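 also: Gal4-VP16 expression switched on by copper sulfate through the metallothionein promoter; potency is read from the fitted curve at half-maximal effect; % is scaled to controls: 0 for no effect and ±100 for the full control effect; nearly all actives have a fitted effect of over 50% in size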
MBNL1-CUG inh = qHTS Assay for Inhibitors of MBNL1-poly(CUG) RNA binding. TR-FRET MBNL1-His/biotin-(CUG)12 binding, 665/545 ratio. 0.036% of 280,000 active. Potency, µM (titrated, usually from 57.5 µM), for the others: at the highest dose activity change, negative = inhibition, actives largely listed as inhibitors; active = well fitted inhibition curve with a large enough effect in the signal ratio, with a control signal flat, not every such curve was filed as active; inconclusive = small, poorly fitted or top-dose-only effect, or effect the other way, or a change in a side signal; inactive = no such curve, though single readings can be large or run the other way; the % refers to the signal ratio; also: potency is read from the fitted curve at half-maximal effect; % is scaled to controls: 0 for no effect and ±100 for the full control effect
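Inhibition of protein-RNA binding appears as loss of TR-FRET between terbium anti-His antibody on MBNL1-His and streptavidin-XL665 on biotin-(CUG)12. Activity is normalized to buffer-only and uninhibited-complex controls.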
Six1-Eya2 inh = qHTS Assay for Inhibitors of the Six1/Eya2 Interaction. Homeobox protein SIX1 (Homo sapiens) + Protein phosphatase EYA2 (Homo sapiens), …. AlphaScreen GST-Six1/His-Eya2 binding, biochemical; active compounds read low. activity change, % (no concentration beside the values). 0.56% of 360,000 active. AID 651725, 2012; in the data active = activity change below about -65%; inconclusive = mostly about -30% to -63%; also: % is scaled to controls: 0 for no effect and ±100 for the full control effect
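GST-Six1 + His-Eya2 (5X stock: 250/500 nM); Tris pH 8.0, 300 mM NaCl, 0.05% BSA, 0.02% Tween 20; GSH donor/Ni acceptor beads; 1 h 37 °C dark; AlphaScreen readout.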
CBFb-RUNX1 inh = qHTS Assay for Compounds Blocking the Interaction Between CBF-beta and RUNX1 for the Treatment of Acute Myeloid Leukemia; Runt-related transcription factor 1 (Homo sapiens) + Core-binding factor subunit beta …; AlphaScreen CBFb-His/RUNX1-biotin binding, biochemical; Potency, µM (doses to about 59.8 µM), inactives show top-dose activity, negative = inhibition, actives largely listed as inhibitors; 230,000 tested, under 10 active; AID 1477, 2009; also: % of control where 0% means no effect
Target sequence (Q01196 whole entry, looked up): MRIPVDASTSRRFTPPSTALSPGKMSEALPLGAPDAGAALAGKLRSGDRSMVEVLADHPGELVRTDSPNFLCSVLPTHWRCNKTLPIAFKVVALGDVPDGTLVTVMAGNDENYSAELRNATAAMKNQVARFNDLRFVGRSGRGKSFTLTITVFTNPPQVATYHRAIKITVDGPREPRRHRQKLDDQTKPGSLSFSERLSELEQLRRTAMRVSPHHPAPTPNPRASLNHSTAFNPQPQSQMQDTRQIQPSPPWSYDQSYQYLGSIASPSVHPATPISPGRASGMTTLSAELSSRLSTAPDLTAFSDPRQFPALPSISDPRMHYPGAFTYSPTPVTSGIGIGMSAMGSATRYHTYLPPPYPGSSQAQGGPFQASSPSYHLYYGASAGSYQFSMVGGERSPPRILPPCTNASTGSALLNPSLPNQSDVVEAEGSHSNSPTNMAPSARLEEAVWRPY
Target sequence (Q13951 whole entry, looked up): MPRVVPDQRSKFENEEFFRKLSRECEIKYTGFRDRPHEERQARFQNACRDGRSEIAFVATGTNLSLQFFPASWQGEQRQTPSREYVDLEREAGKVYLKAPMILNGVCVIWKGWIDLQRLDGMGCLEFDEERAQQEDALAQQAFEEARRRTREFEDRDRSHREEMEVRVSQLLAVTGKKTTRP
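CBFb-His/RUNX1-biotin, 30 nM each, preincubated 20 min RT; compound 15 min RT; Ni + streptavidin beads 50 ng each, 90 min RT; AlphaScreen read.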
The depositor's hits bear a star; ? = inconclusive; / = no result given; [ ] = remark or other dose. Unless noted, calls follow the shape of the dose curve; as a rule, active = well fitted curve in the direction sought with a large enough effect; inconclusive = small, poorly fitted or top-dose-only effect, or another doubt; inactive = no such curve, though single readings can be large; an effect the other way counts as inactive or inconclusive.

SMILES	CtBP-E1A blk	RORgamma inh	Gal4-VP16 FLuc	MBNL1-CUG inh	Six1-Eya2 inh	CBFb-RUNX1 inh
CCOc1cc(C(=S)N2CCCCC2)ccc1OS(=O)(=O)c1ccc(Br)cc1	-16	7.1µM*	-12%	2%	-15	-3%
Cc1c(Cl)cccc1NC(=S)N(Cc1cccnc1)Cc1ccccc1Cl	8	11µM*	?	-6%	-7	-5%
O=C(Nc1ncccc1O)c1ccc2c(c1)OCCO2	0	/	/	/	-6	/
CCCC(=O)NC(c1ccccc1)c1ccc2cccnc2c1O (configuration not stated)	-91*	?	?	25%	-66*	/
COc1ccc(CCN(C)C(=O)c2ccc(C)c(S(=O)(=O)N3CCCCC3)c2)cc1OC	3	/	/	/	-1	/
Cc1ccc(C)c(NC(=S)NCc2ccccc2)c1	3	3.2µM*	5µM*	-1%	-8	/
COc1cccc(CNC2CCCC2)c1	7	5%	0%	-6%	3	2%
CC(C)CC(N)c1csc(Nc2ncccn2)n1 (configuration not stated)	-71*	/	/	/	?	/
COC(=O)c1ccc(C(NC(=O)OCc2ccccc2)/C(I)=C/[C@@H](C)C(=O)NCC2CC2)cc1 (some centres not stated)	/	?	9%	/	/	4%
COc1ccc(CCn2c(=N)c(C(=O)NCc3ccco3)cc3c(=O)n4ccccc4nc32)cc1	-83*	6%	-11%	?	-75*	-4%
O=C(N/N=C/c1cccc([N+](=O)[O-])c1O)c1cccs1	7	1.1µM*	0.79µM*	?	-91*	?
COc1ccc(/C=N\NC(=O)c2c(C)nc3ccc(Br)cn23)cc1	/	10µM*	-102%	6%	10	-6%
CCOC1(OCC)C(c2ccc(Cl)cc2)C(C#N)(C#N)C1(OCC)OCC (configuration not stated)	4	13µM*	-63%	-5%	-1	1%
COCCCNC(=S)Nc1ccc(C)cc1	/	?	-19%	-7%	2	3%
CNC(=O)c1[nH]cnc1C(=O)N[C@@H](C)C(=O)OCc1ccccc1	-10	33%	-10%	-1%	-6	26%
O=C(CN1C(=O)NC(Cc2ccccc2)C1=O)Nc1ccc(F)c(F)c1F (configuration not stated)	1	/	/	/	4	/
O=C(CCl)N(c1ccccc1)C1CCS(=O)(=O)C1 (configuration not stated)	1	18µM*	?	4%	1	-2%
Cc1cc2c(cc1S(=O)(=O)CCC(=O)Nc1cccc(C(F)(F)F)c1)OCC(=O)N2	-4	6%	-10%	-9%	1	/
CCCC(=O)Nc1nnc(CC(=O)N2CCCC2)s1	9	1.3µM*	-6%	?	-17	6%
CCOc1ccccc1NC(=O)CCC(=O)Nc1ccccc1OCC	3	2%	-7%	0%	2	1%
OC(c1ccccc1)(c1ccccc1)C1CCN(C(=S)NC2CCCC2)CC1	-7	20µM*	18%[10 µM]	-2%	15	-6%
S=C(NCCCc1ccccc1)Nc1ccc(Cl)cc1	3	4.5µM*	5µM*	-13%	-4	11%
C/C(=N\NC(=O)c1ccco1)c1cccc2ccccc12	7	15%	3%	11%	-5	/
Cc1ccc(/C=N/NC(=O)c2n[nH]c3c2CCCC3)cc1	4	-25%	8%	2%	0	6%
CCOc1cc(C#N)ccc1OCC(=O)NNC(=O)CC1CCS(=O)(=O)C1 (configuration not stated)	4	/	/	/	4	/
SMILES	CtBP-E1A blk	RORgamma inh	Gal4-VP16 FLuc	MBNL1-CUG inh	Six1-Eya2 inh	CBFb-RUNX1 inh
COc1cc(C(=O)Oc2ccccc2/C=N/NC(=O)c2ccc(Cl)cc2)cc(OC)c1OC	?	6.3µM*	11µM*	-9%	-22	-19%
O=C(Nc1ccc(F)cc1)C(c1cc2ccccc2o1)N1CCN(c2cccc(C(F)(F)F)n2)CC1 (configuration not stated)	3	/	/	/	-9	/
S=C(Nc1cc(Cl)cc(Cl)c1)N1CCCC1	4	5µM*	?	-4%	1	/
COc1ccc(Cl)cc1NS(=O)(=O)c1cccc(C(=O)N2CC(C)OC(C)C2)c1 (configuration not stated)	3	/	/	/	-4	/
COc1ccc(-c2oc3ccccc3c(=O)c2O)cc1OC	/	6.3µM*	?	/	/	/
CCNc1ncc2nc(CCc3ccccc3)c(=O)n(C)c2n1	/	?	-16%	/	/	/
CCCCC[C@H](O)/C=C\[C@@H]1[C@H](O)CC(=O)[C@@H]1CCCCCCC(=O)O	/	14%[2.98 µM]	-9%[17 µM]	/	/	-1%[21.7 µM]
CCOC(=O)c1c(N)sc(C(=O)Nc2ccc3c(c2)OCO3)c1C	-21	?	5.6µM*	2%	-19	2%
Cc1cc(OCC(=O)Nc2ccc(S(=O)(=O)N3CCN(C)CC3)cc2)ccc1Br	-15	25%	-9%	-1%	-18	/
COc1ccc(C2(C(=O)NCCN3CCOCC3)CCOCC2)cc1	3	-23%	-1%	-9%	2	4%
COC(=O)c1c(C)[nH]c(C(=O)/C=C/c2ccccc2)c1C	6	1.4µM*	7.1µM*	-1%	-3	-19%
Cc1cc(C(=O)N/N=C/c2cc(Br)ccc2OC(=O)c2ccc(Br)cc2)n[nH]1	/	8.9µM*	7.1µM*	-1%	/	-10%
CN(c1ccccc1)S(=O)(=O)c1ccc(NC(=S)NC(=O)c2ccccc2)cc1	-11	18µM*	?	-1%	-6	-18%
Cc1onc(-c2ccccc2)c1C(=O)N/N=C/c1cccc(O)c1	0	2%	-10%	-17%	8	-16%
COc1ccc(-c2nc(NC(=O)c3ccc(OCC(=O)Nc4ccc(F)cc4)c(OC)c3)sc2C)cc1	129	?	20µM*	/	115	12%
